The values that follow come from ChEMBL document CHEMBL2218924, “A broad activity screen in support of a chemogenomic map for kinase signalling research and drug discovery” (Biochem J, 2013).

The structures appear in SMILES notation.

The assay deals with Proto-oncogene tyrosine-protein kinase ROS (Homo sapiens) (UniProt P08922). Particulars: at 1 µM.
Proto-oncogene tyrosine-protein kinase ROS (Homo sapiens), sequence (P08922 whole entry): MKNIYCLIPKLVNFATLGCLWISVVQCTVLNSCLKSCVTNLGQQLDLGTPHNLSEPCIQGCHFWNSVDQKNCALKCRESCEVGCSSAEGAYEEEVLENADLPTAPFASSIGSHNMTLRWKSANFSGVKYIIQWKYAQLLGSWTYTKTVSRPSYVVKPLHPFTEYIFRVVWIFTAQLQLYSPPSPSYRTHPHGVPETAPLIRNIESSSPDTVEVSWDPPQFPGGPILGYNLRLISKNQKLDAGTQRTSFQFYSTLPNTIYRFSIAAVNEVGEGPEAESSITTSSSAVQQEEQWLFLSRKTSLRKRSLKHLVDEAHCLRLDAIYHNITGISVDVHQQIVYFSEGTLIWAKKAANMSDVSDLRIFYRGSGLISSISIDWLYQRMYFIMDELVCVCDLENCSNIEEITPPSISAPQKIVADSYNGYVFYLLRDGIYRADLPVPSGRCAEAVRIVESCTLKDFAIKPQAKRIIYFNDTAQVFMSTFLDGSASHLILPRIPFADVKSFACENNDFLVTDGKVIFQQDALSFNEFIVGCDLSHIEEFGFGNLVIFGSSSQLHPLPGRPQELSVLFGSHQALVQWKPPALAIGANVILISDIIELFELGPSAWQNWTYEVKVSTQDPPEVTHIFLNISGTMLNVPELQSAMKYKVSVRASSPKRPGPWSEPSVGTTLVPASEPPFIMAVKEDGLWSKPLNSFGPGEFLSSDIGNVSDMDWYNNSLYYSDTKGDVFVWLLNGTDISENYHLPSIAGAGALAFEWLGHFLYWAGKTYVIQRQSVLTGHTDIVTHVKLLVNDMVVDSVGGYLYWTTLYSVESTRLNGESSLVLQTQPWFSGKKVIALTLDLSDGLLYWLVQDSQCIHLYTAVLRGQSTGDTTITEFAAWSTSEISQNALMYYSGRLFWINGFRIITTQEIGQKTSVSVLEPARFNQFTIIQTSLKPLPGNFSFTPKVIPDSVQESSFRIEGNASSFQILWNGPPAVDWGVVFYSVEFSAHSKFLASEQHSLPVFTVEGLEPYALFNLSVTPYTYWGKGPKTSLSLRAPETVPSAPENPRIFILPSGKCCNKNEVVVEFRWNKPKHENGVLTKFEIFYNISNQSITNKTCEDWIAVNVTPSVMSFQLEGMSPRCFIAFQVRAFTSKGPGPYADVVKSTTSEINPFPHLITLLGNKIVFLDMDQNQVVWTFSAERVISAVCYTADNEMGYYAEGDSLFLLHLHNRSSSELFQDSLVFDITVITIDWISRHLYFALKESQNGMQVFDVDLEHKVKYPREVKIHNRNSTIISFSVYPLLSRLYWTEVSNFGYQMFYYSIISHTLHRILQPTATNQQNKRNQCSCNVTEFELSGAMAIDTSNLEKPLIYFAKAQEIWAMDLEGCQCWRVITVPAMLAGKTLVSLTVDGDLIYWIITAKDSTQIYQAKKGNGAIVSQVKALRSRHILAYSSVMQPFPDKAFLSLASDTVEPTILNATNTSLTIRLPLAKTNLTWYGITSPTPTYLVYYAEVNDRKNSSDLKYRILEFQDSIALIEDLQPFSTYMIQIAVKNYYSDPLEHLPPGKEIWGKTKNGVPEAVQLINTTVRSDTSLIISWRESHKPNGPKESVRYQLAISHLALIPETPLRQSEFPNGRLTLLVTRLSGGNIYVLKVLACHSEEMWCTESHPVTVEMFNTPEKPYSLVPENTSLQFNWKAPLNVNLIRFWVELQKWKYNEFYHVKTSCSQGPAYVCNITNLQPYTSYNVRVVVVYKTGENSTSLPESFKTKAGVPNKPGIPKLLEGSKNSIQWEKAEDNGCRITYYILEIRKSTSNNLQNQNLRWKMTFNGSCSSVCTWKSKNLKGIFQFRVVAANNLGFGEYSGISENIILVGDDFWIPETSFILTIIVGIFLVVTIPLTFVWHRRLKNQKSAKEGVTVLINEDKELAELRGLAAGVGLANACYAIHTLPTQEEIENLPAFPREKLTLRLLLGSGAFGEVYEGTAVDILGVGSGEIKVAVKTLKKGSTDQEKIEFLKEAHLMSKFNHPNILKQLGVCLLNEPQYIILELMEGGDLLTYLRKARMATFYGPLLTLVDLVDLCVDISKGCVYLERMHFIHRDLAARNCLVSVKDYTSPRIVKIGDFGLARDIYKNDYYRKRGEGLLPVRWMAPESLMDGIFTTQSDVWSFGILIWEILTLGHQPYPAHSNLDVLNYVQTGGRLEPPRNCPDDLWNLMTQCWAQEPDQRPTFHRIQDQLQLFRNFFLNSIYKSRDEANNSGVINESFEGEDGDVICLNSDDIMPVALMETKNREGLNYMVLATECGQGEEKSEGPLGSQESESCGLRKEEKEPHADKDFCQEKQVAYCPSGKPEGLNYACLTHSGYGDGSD
As a reminder, the residual activity is the signal under treatment as a percentage of the control signal. `COc1cc2ncnc(Nc3ccc(NC(=O)c4ccccc4)cc3)c2cc1OC`: the residual activity is 109%. Then `CCN(CC)C(=O)c1ccc(Nc2nc(OCC3CCCCC3)c3nc[nH]c3n2)cc1`, with 95%. As to `Cc1ccc(S(=O)(=O)/C=C/C#N)cc1`, the residual activity worked out at 104%. Take `Oc1n[nH]c2nnc(-c3c(-c4ccccc4)nn4ccccc34)cc12`: the residual activity was found to be 91%.

As to `Cc1nc(-c2ccccc2)c(-c2ccncc2)o1`, the residual activity stood at 98%. For `Oc1ccc(-c2nc(-c3ccc(F)cc3)c(-c3ccncc3)[nH]2)cc1`, the residual activity was 115%. Regarding `COc1cc2ncnc(Nc3ccc(O)c(Br)c3)c2cc1OC`, the residual activity worked out at 88%. For the molecule `CO[C@H]1C[C@@H]2CC[C@@H](C)[C@@](O)(O2)C(=O)C(=O)N2CCCC[C@H]2C(=O)O[C@H]([C@H](C)C[C@@H]2CC[C@@H](O)[C@H](OC)C2)CC(=O)[C@H](C)/C=C(\C)[C@@H](O)[C@@H](OC)C(=O)[C@H](C)C[C@H](C)/C=C/C=C/C=C/1C`, the residual activity is 90%. Then `Cn1cnc2cc3c(Nc4cccc(Br)c4)ncnc3cc21`, with 91%.

With `O=C1NC(=O)c2cc(Nc3ccc(F)cc3)c(Nc3ccc(F)cc3)cc21`, the residual activity was determined as 94%. For `c1ccc(-c2n[nH]cc2-c2ccnc3ccccc23)nc1`, the residual activity turned out to be 98%. Regarding `CN(C)CCCn1cc(C2=C(c3c[nH]c4ccccc34)C(=O)NC2=O)c2ccccc21`, the residual activity was determined as 108%. For the molecule `O=C1NC(=O)/C(=C\c2ccc3nccnc3c2)S1`, the residual activity amounted to 94%. Take `CO[C@@H]1[C@H](N(C)C(=O)c2ccccc2)C[C@H]2O[C@]1(C)n1c3ccccc3c3c4c(c5c6ccccc6n2c5c31)C(=O)NC4`: the residual activity is 63%. Then `COc1ccc(OC)c2c(=S)c3ccccc3[nH]c12`, with 99%. Take `CC#CC(=O)Nc1cc2c(Nc3ccc(F)c(Cl)c3)ncnc2cn1`: the residual activity is 94%.

For `c1ccc(-c2n[nH]c3c2oc2ccccc23)cc1`, the residual activity amounted to 97%. Consider `Cc1cncc2cccc(S(=O)(=O)N3CCCN(C(=O)CN)C[C@H]3C)c12`, for which the residual activity was determined as 90%. In the case of `C[C@@H](N)[C@H]1CC[C@H](C(=O)Nc2ccncc2)CC1`, the residual activity stood at 104%. `N#CC(C#N)=C(N)/C(C#N)=C/c1ccc(O)cc1`: the residual activity was 95%. On to `CO[C@H]1[C@@H](OC)C[C@H](C)[C@@H](OC)C2=CC(=O)C=C(NC(=O)/C(C)=C/C=C/[C@H](OC)[C@@H](OC(N)=O)/C(C)=C/[C@@H]1C)C2=O`, for which the residual activity stood at 92%.

In the case of `Oc1ccc(Nc2nc(-c3ccc(Cl)cc3)cs2)cc1`, the residual activity came out at 110%. Then `COc1cc2ncnc(Nc3ccc(Oc4ccccc4)cc3)c2cc1OC`, with 102%; and `Nc1n[nH]c2nnc(-c3c(-c4ccccc4)nn4ccccc34)cc12`, with 91%. For `Ic1cccc(CSc2nnc(-c3ccncc3)o2)c1`, the residual activity is 93%. In the case of `Cc1cccc(-c2[nH]c(C(C)(C)C)nc2-c2ccc3c(c2)OCO3)n1`, the residual activity stood at 91%.

Regarding `Cn1nc2c3c(cccc31)C(=O)c1ccccc1-2`, the residual activity is 97%.

As to `O=c1c2ccccc2[nH]c(=S)n1CCN1CCC(=C(c2ccc(F)cc2)c2ccc(F)cc2)CC1`, the residual activity came to 98%.

Turning to `Cc1ccc(NC2=CC(=O)c3sc(C)nc3C2=O)cc1`, the residual activity came out at 101%.

`COc1cc2ncnc(N3CCN(C(=O)Nc4ccc(Oc5ccccc5)cc4)CC3)c2cc1OC`: the residual activity came to 81%.
